A selection: hits, their analogues and other compounds. The true share with any hit is near 3.8%.
PfHsp90 set2 – growth inhibition of yeast expressing Plasmodium Hsp90; S. cerevisiae expressing PfHsp90, BacTiter-Glo ATP, 48 h; yeast lacking PDR1 and PDR3 efflux regulators; inhibition, % at 9.4 µM; actives 0.32% (n = 310,000);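 active = every replicate shows inhibition above about 80%, whatever the replicate mean, limit read from the data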
tim23-1 inh – inhibits growth of tim23-1 mutant yeast | inhibition, % at 20 µM | actives 1.3% (n = 330,000) | S. cerevisiae tim23-1 growth, BacTiter-Glo luminescence, 24 h;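 active = growth inhibition of the mutant yeast at or above 50%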;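 note: temperature-sensitive mutant grown at 25 °C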
tim10-1 inh – inhibits growth of tim10-1 mutant yeast. actives 2.2% (n = 330,000). S. cerevisiae tim10-1 ts strain growth, BacTiter-Glo, 24 h. inhibition, % at 20 µM. AID 463190;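 active = inhibition of at least 40%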;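 note: mutant grown at 25 °C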
Beta2AR agonist – agonists of human beta-2 adrenergic receptor inducing internalization; P07550; response, % (no concentration beside the values); Am2.2-beta2AR cells, FAP receptor internalization, flow cytometry; AID 504454; actives 0.43% (n = 340,000);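 active = response above a set limit, near 3 SD of response in nonfluorescent compounds, cut at about 42% in these data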
Target sequence (P07550 whole entry, looked up): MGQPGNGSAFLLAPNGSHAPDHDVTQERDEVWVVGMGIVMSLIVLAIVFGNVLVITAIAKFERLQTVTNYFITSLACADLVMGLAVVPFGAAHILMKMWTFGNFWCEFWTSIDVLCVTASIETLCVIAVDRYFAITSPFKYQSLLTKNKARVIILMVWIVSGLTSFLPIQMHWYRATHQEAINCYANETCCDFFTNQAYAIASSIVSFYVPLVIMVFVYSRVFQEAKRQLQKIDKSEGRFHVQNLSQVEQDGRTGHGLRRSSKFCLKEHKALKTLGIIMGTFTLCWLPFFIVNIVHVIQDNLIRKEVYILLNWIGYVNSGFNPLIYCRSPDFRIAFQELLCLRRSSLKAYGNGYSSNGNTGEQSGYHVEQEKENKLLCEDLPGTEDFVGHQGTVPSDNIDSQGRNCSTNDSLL
TIM10 inh – inhibits growth of TIM10 yeast strain; S. cerevisiae TIM10 strain growth, BacTiter-Glo luminescence, 24 h; inhibition, % at 10 µM; actives 1.4% (n = 330,000);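 active = inhibition of 40% or more at the single tested concentration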;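 note: wild-type TIM10 isogenic control strain grown at permissive 25 °C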
tim10-1 conf – tim10-1 yeast growth inhibition, confirmed; shares compounds with tim10-1 inh; S. cerevisiae tim10-1 ts strain growth, BacTiter-Glo, 24 h; inhibition, % at 20 µM; actives 56% (n = 7,400);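 active = inhibition of yeast growth at or above a set limit in either of two repeat tests at 20 µM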;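 note: tim10-1 mutant grown at permissive 25 °C to find synthetic lethal compounds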
Each line names hits and unclear results; the compound was inactive in the other large screens (follow-up assays come after a bar, where shown).

c1ccc(SCCOCCn2cncn2)cc1	none
c1ccc2cc(C3CCCCC3)ncc2c1	none
O=C(/C=C/c1cccc([N+](=O)[O-])c1)NCCSCc1ccc(Cl)cc1	tim10-1 inh 45 | tim10-1 conf inactive
Cc1ccc(S(=O)(=O)N(Cc2ccccc2)c2ccccc2C(=O)NCc2cccnc2)cc1	tim10-1 inh 40.9 | tim10-1 conf inactive
CCOC(=O)c1c(C2COc3ccccc3O2)csc1N (stereo not given)	tim10-1 inh 45 | tim10-1 conf inactive
CCC1Oc2ccccc2N(CC(=O)NCc2cccs2)C1=O (stereo not given)	none
S=c1[nH]nc(CSCc2ccccc2Cl)n1-c1ccccc1	tim10-1 inh 46 | tim10-1 conf 37
O=[N+]([O-])c1ccc(Nc2cccc3c2[nH]c2c(-c4ccccc4)nccc23)c([N+](=O)[O-])c1	none (no result: tim23-1 inh, tim10-1 inh, TIM10 inh)
COc1ccccc1OC(=O)Cc1cccc2ccccc12	none
COC(=O)c1c(C)nc2ccccc2c1C(=O)O	none
Cc1ccc2c(c1)NC(=O)[C@@]1(C)[C@@H](c3ccccc3)[C@H]3COc4ccccc4[C@@H]3N1C2=O	none
Cc1cccc(C(=O)O/N=C/c2c(N3CCOCC3)n(C)c3ccccc23)c1	tim10-1 inh 41 (no result: PfHsp90 set2, Beta2AR agonist) | tim10-1 conf inactive
Fc1ccc(Nc2ncnc3sc4c(c23)CCC4)cc1	tim10-1 inh 43 | tim10-1 conf inactive
c1cncc(-c2nc(NCc3ccco3)c3ccccc3n2)c1	tim10-1 inh 41 | tim10-1 conf 37
CCn1nc([N+](=O)[O-])c(C(C#N)c2nc3ccccc3n2C)c(Cl)c1=O (stereo not given)	none
N#Cc1nc(-c2ccco2)oc1N1CCc2ccccc2C1	tim10-1 inh 44 | tim10-1 conf inactive
CC(Oc1ccc(Cl)cc1Cl)C(=O)Nc1ccc(S(=O)(=O)Nc2cnc3ccccc3n2)cc1 (stereo not given)	tim10-1 inh 42.5 (no result: PfHsp90 set2, Beta2AR agonist) | tim10-1 conf inactive
CCCCn1c(N)c(N(Cc2ccccc2)C(=O)COc2ccccc2F)c(=O)[nH]c1=O	none
Cc1cccc(C)c1-n1c(C)cc(/C=N\NC(=O)CC(=O)NC2CCCCC2)c1C	tim10-1 inh 41.1 | tim10-1 conf inactive
COc1ccc(C(=O)Oc2ccc(C(=S)N3CCCC3)cc2)cc1OC	none (no result: PfHsp90 set2, Beta2AR agonist)
COc1ccc2nc(NC(=O)c3ccccc3C(=O)O)sc2c1	none
COc1cccc2[nH]c3c(N4CCC(C)CC4)ncnc3c12	tim10-1 inh 41.5 | tim10-1 conf inactive
Cc1ccc(-n2nc(-c3cccs3)cc2C(=O)NCC2CCCO2)c(C)c1 (stereo not given)	tim10-1 inh 40.7 | tim10-1 conf inactive
CSC1=NC(C)(C)C=C(/C=C/c2ccc(Cl)cc2)N1	tim10-1 inh 43, Beta2AR agonist 84 | tim10-1 conf inactive
O=C(c1cc(-c2cccnc2)nc2ccc(Br)cc12)N1CCN(c2ncccn2)CC1	tim10-1 inh 46 | tim10-1 conf inactive
O=C(NCC(F)(F)F)c1ccc(S(=O)(=O)N2CCN(C(=O)C3CCCO3)CC2)cc1 (stereo not given)	none
COC(=O)c1ccc(/C=C/C(=O)c2cccc(OC)c2)cc1	tim10-1 inh 42 | tim10-1 conf 34
CC(C)CC(C(=O)NCC1CCCO1)N(C(=O)Cn1nnc(-c2ccc(F)cc2)n1)c1ccccc1F (stereo not given)	none
OCCN1CCN(CCCN2c3ccccc3Sc3ccc(Cl)cc32)CC1	tim10-1 inh 43 (no result: Beta2AR agonist) | tim10-1 conf inactive
COc1cc(OC)cc(C(=O)Nc2nc(-c3ccccc3)c(-c3ccccc3)o2)c1	tim10-1 inh 44 | tim10-1 conf 33
COc1ccc(CNC(=O)CCc2ccc(S(=O)(=O)N3CCCCCC3)cc2)cc1OC	none
Cc1sc2ncnc(N3CCN(CCOc4ccc(Cl)cc4)CC3)c2c1C	tim10-1 inh 45.2 | tim10-1 conf 31.6
COc1ccc(OC)c(C(=O)COC(=O)c2cc(C)oc2C)c1	none
COc1ccc(C)cc1NC(=O)c1cc(S(=O)(=O)N2CCC3(CC2)OCCO3)ccc1F	tim10-1 inh 45.9 | tim10-1 conf inactive
O=C(NN=Cc1ccc(OC(F)F)cc1)c1ccc(NS(=O)(=O)c2cccs2)cc1	none
Cc1ccc(C(C)(C)C)cc1S(=O)(=O)Nc1nc2ccccc2nc1Cl	tim10-1 inh 41 | tim10-1 conf 40
O=C(/C=C/c1cccc(Br)c1)N1CCN(c2ccccn2)CC1	tim10-1 inh 41.6 | tim10-1 conf inactive
CN(C)c1ccc(C(O)Cc2nc3ccccc3n2C)cc1 (stereo not given)	none
Clc1ccc(Cn2c(-c3cccnc3Cl)nc3ccccc32)cc1	tim10-1 inh 42.6 | tim10-1 conf inactive
Cc1ccc(-c2nnnn2-c2ccc(C)cc2)cc1	none
COc1ccc(N2CCN(C(=O)COC(=O)c3ccco3)CC2)cc1	none
Cc1ccc(S(=O)(=O)N2CCN(C(=O)c3cc(S(=O)(=O)N(C)C)ccc3N3CCCC3)CC2)c(C)c1	none (no result: PfHsp90 set2)
CCN(CC(=O)Nc1ccc(OC)cc1)C(=O)c1ccc(OCc2c(C)noc2C)cc1	none (no result: tim23-1 inh, tim10-1 inh, TIM10 inh)
COCCNC(=O)Cn1c(=O)n(CCCC(=O)NCc2ccc3c(c2)OCO3)c(=O)c2sccc21	none
CSc1ccccc1C(=O)N(C)C(c1ccccc1)c1ccccc1	none
CN1CCN(S(=O)(=O)c2ccc(Br)c3nsnc23)CC1	tim10-1 inh 46 (no result: PfHsp90 set2) | tim10-1 conf inactive
N#CCCn1cc(C(=O)Nc2ccc([N+](=O)[O-])cc2)c(-c2cccs2)n1	none
O=C(Nn1c(SCc2ccc(F)cc2)nc2ccsc2c1=O)c1ccccc1	tim10-1 inh 40 | tim10-1 conf inactive
CC(C)(C)C(=O)Nc1sc2c(c1C#N)CCN(Cc1ccccc1)C2	none
Cc1ccc(-c2cc(-c3ccccc3)c(C#N)c(N)n2)o1	tim10-1 inh 50.0 | tim10-1 conf inactive
CCOC(=O)c1c(NC(=S)N2CCN(C)CC2)sc(C)c1-c1ccccc1	tim10-1 inh 42.9 | tim10-1 conf 31.4
COc1ccc(/C=N/NC(=O)c2cccnc2)c2ccccc12	none
CCN(CC(=O)Nc1ccc(NC(C)=O)cc1)C(=O)c1cccc(S(=O)(=O)N2CCCC2)c1	none (no result: PfHsp90 set2)
Cc1cccc(N=C2Sc3nc4c(C)c(C)ccc4cc3CN2CCN2CCOCC2)c1	tim10-1 inh 52.8 | tim10-1 conf 36.6
CCOC(=O)c1c(NC(=O)COC(=O)CCOc2cc(C)ccc2C)sc(C(=O)N(C)C)c1C	none (no result: tim23-1 inh, tim10-1 inh, TIM10 inh)
CCN(CC)c1ccc(C2Nc3cccc4cccc(c34)N2)c(O)c1	tim10-1 inh 43 | tim10-1 conf inactive
COc1ccccc1N1CCN(C(=O)C2CC2)CC1	none (no result: PfHsp90 set2)
COc1ccc(-c2nnc(SCc3cc(C)ccc3C)n2N)cc1	tim10-1 inh 42 | tim10-1 conf 39
CC1(C)Cc2c(ccc3ccccc23)/C(=C/C(=O)N2CCCCC2)N1	tim10-1 inh 45 | tim10-1 conf 32
CCC(Oc1ccccc1)C(=O)Nc1nnc(C)s1 (stereo not given)	none
Cc1ccc(CSCC(=O)Nc2ccc(N3CCOCC3)cc2N2CCOCC2)cc1	none
CC1CCN(C2=C(NS(=O)(=O)c3ccc(Cl)cc3)C(=O)c3ccccc3C2=O)CC1	tim10-1 inh 40 | tim10-1 conf inactive
COc1ccc(C(=O)/C(=C/O)N=Nc2ccc(F)cc2)cc1	tim10-1 inh 45 | tim10-1 conf inactive

High-throughput results deposited in PubChem BioAssay by several laboratories.
